In PubChem BioAssay (NCATS):
Inconclusive results are not listed. Where a call stands in place of a potency, no number is given. Unmarked numbers belong to inactive results. Activity calls are given as the source filed them. Calls follow the shape of the dose curve; as a rule, active = well fitted curve in the direction sought with a large enough effect; inconclusive = small, poorly fitted or top-dose-only effect, or another doubt; inactive = no such curve, though single readings can be large; an effect the other way counts as inactive or inconclusive.

How the values were obtained:
[1] = biological target: Aldehyde dehydrogenase, mitochondrial (Homo sapiens) (UniProt P05091); assay: qHTS for Inhibitors of the Aldehyde Dehydrogenase Family (ALDH2) Primary screen (AID 2061308); details: ALDH2 enzyme inhibition qHTS, 1536-well; series mostly up to 56 µM; also: nearly all actives have a fitted effect of over 55% in size
[2] = biological target: Retinaldehyde dehydrogenase 3 (Homo sapiens) (UniProt P47895); assay: qHTS for Inhibitors of the Aldehyde Dehydrogenase Family (ALDH1A3) Primary screen (AID 2061315); details: ALDH inhibition qHTS; series mostly up to 56 µM

Compound | Potency [1] | Potency [2] | activity change, negative = inhibition [1] | activity change, negative = inhibition [2]
Cc1cc2c(s1)c1cnn(Cc3cc(F)cc(F)c3)c(=O)c1n2C | inactive | inactive | – | –
O=S1(=O)N=C(Sc2cc(C(F)(F)F)cc(C(F)(F)F)c2)c2ccccc21 | inactive | inactive | – | –
CC[C@@H]1C[C@]1(NC(=O)[C@@H]1C[C@@H]2CN1C(=O)[C@H](C(C)(C)C)NC(=O)OCC(C)(C)CCCCc1cccc3c1CN(C3)C(=O)O2)C(=O)NS(=O)(=O)C1CC1 | inactive | inactive | – | –
Cc1ccc(OCCn2c(CCNC(=O)Cc3ccc(F)cc3F)nc3ccccc32)cc1 | inactive | inactive | – | –
CCCn1c(C)nc2c(N3CCN(C)CC3)nc(C)nc21 | inactive | inactive | – | –
COc1ccc(C2Nc3ccccc3C(=O)N2Cc2ccccc2)cc1COc1c(C)cc(NC(C)=O)cc1C (centres undefined) | inactive | inactive | – | –
COc1cccc(C2c3c(ncn(CCN4CCOCC4)c3=N)Oc3ccc4ccccc4c32)c1 (centres undefined) | inactive | inactive | – | –
CCCN1CCN(c2cccc(Nc3nn4c(=O)c5ccccc5nc4s3)c2)CC1 | inactive | inactive | – | –
Cc1cc2c(s1)c1cnn(Cc3cccc(F)c3)c(=O)c1n2C | inactive | inactive | – | –
Cc1cc2c(s1)c1cnn(Cc3cc(F)c(Cl)cc3Cl)c(=O)c1n2C | inactive | inactive | – | –
Fc1cc(Nc2nc(-c3ccncc3)nc3ccccc23)ccc1OCC(F)(F)F | inactive | inactive | – | –
COc1cc(OC)cc(C2=Nn3c(nnc3-c3ccccc3OC)SC2)c1 | inactive | inactive | – | –
CCOc1ccc(CCNC(=O)c2cc3sccc3n2C)cc1OCC | inactive | inactive | – | –
Cn1nnnc1Sc1ncnc2scc(-c3cc4ccccc4o3)c12 | inactive | inactive | – | –
CC(Cc1cnccn1)Nc1cnc2c(O)ccc(C(=O)O)c2c1 (centres undefined) | inactive | inactive | – | –
CC(=O)Nc1ccc(S(=O)(=O)N2CCN(c3ccc(C(C)=O)cc3)CC2)cc1 | inactive | inactive | – | –
O=C1CCCC2=C1C1(CCCC1)N=C(Nc1nc3cc(Cl)ccc3o1)N2 | inactive | inactive | – | –
Cc1cc(C)nc(NC(=S)N2CCN(c3cc(Cl)c(Cl)cc3Cl)CC2)c1 | inactive | inactive | – | –
Cc1nc(NCc2ccccc2)c2nc(-c3ccccc3)n(CC3CCN(C)CC3)c2n1 | inactive | inactive | – | –
O=[S+]([O-])(/C=C/c1nc(Nc2cc(F)cc(F)c2)c2ncn(CC(F)F)c2n1)c1ccccc1 | inactive | inactive | – | –
COCc1nn2c(=O)cc(N3CCNCC3)nc2s1 | inactive | inactive | – | –

Compound | Potency [1] | Potency [2] | activity change, negative = inhibition [1] | activity change, negative = inhibition [2]
COc1ccc(C2Nc3ccccc3C(=O)N2CCCN(C)C)cc1COc1c(C)cc(NC(C)=O)cc1C (centres undefined) | inactive | inactive | – | –
Cc1noc(C)c1-c1ccc2ncnc(NC(C)c3ccco3)c2c1 (centres undefined) | inactive | inactive | – | –
COc1ccc(C(CC(=O)N2CC(C)CC(C)C2)c2c(O)cc(OC)cc2OC)cc1 (centres undefined) | inactive | inactive | – | –
COc1ccc(OC)c(C2=Nn3c(nnc3-c3ccccc3C)SC2)c1 | inactive | inactive | – | –
Fc1cc(Nc2nc(-c3ccncc3)nc3ccccc23)ccc1-c1ccc2[nH]ncc2c1 | inactive | inactive | – | –
COc1ccc(N2C(=O)c3ccccc3S2(=O)=O)cc1 | inactive | inactive | – | –
CC(C)(C)N=Cc1c(-c2ccccc2)no[n+]1[O-] | inactive | inactive | – | –
COc1ccnc(NC(=S)N2CCN(c3ncc(C(F)(F)F)cc3Cl)CC2)c1 | inactive | inactive | – | –
Cc1cc(C)nc(NC(=S)N2CCN(c3ccc(F)c(F)c3F)CC2)c1 | inactive | inactive | – | –
CCCCN(C)C(=O)Cn1nc(-c2ccc(F)cc2)ccc1=O | inactive | inactive | – | –
COc1ccc(C2N=C(Nc3nc4ccccc4o3)NC3=C2C(=O)CCC3)cc1 (centres undefined) | inactive | inactive | – | –
c1nc(NCc2ccoc2)c2cc(-c3ccc4c(c3)OCO4)ccc2n1 | inactive | inactive | – | –
O=C(Nc1ncc(Cc2ccc(C(F)(F)F)cc2)s1)c1ccc(-c2cccnc2)o1 | inactive | inactive | – | –
COc1ccc(-c2ccc(NC(=O)c3cccs3)cn2)cc1 | inactive | inactive | – | –
Cc1ccc(S(=O)(=O)Nc2ccc(C(=O)Nc3ncc(-c4ccccc4)s3)cc2)cc1 | inactive | inactive | – | –
Cc1occc1CNc1ncnc2ccc(-c3ccc4c(c3)OCO4)cc12 | inactive | inactive | – | –
O=C(OCC#CCSc1nnc(-c2ccccc2Cl)o1)c1ccc(F)cc1 | inactive | inactive | – | –
CC(=O)Nc1ccc(Cl)cc1C(=O)c1ccc[nH]1 | inactive | inactive | – | –
Cc1cn([C@H]2C[C@H](N[S+](=O)([O-])Cc3cccc([N+](=O)[O-])c3)[C@@H](CO)O2)c(=O)[nH]c1=O | inactive | inactive | – | –
O=C1CCCC2=C1C(c1[nH]ncc1Cl)NC(=NCc1ccncc1)N2 (centres undefined) | inactive | inactive | – | –
O=c1c2ccccc2nc2sc(Nc3ccc4c(c3)CNC4)nn12 | inactive | inactive | – | –

Compound | Potency [1] | Potency [2] | activity change, negative = inhibition [1] | activity change, negative = inhibition [2]
CCNC(=O)c1ccc(-c2ccc3ncnc(NCC(C)(C)C)c3c2)o1 | inactive | inactive | – | –
Cc1cccc(-n2cnc3cc(C(=O)N4CCCC4)ccc32)c1 | inactive | inactive | – | –
CC1OC(OC2C(O)COC(O[C@@H]3[C@@H](O)[C@@H](O)[C@H](OC4C(OC(=O)[C@]56CCC(C)(C)CC5C5=CCC7[C@@]8(C)C[C@H](O)[C@H](OC9OC(CO)C(O)C(O)C9O)[C@@](C)(CO)C8[C@H](O)C[C@@]7(C)[C@]5(C)CC6)OCC(O)C4O)O[C@H]3C)C2O)C(O)C(O)C1O (some centres undefined) | – | – | 13.1% [at 11.2 µM] | 4.77% [at 11.2 µM]
O=C(NC1CCCc2c1cnn2-c1ccc(F)cc1F)c1ccn[nH]1 (centres undefined) | inactive | inactive | – | –
O=C1CCc2cc(S(=O)(=O)Nc3cccc(C(F)(F)F)c3)ccc2N1 | inactive | inactive | – | –
c1ccc(-c2nc(NCc3ccc(-c4cccnc4)cc3)c3ccccc3n2)cc1 | inactive | inactive | – | –
CC(=O)Nc1sc2cnccc2c1-c1nc2ccccc2s1 | inactive | inactive | – | –
O=C(Nc1nc(-c2ccccc2)cs1)c1ccncc1NS(=O)(=O)c1cccc2cccnc12 | inactive | inactive | – | –
CCCn1ncc(CN2CCCC(C(=O)c3cccc(OC(C)C)c3)C2)c1C (centres undefined) | inactive | inactive | – | –
CC1=C[C@@H]2[C@H]3[C@@H]4O[C@@](C)(CC[C@H]4O)[C@H]3CC(=O)[C@]23C(=O)N[C@@H](CC(C)C)[C@@H]3[C@@H]1C | inactive | inactive | – | –
COCCN(CCOC)c1nc(C)nc2c1nc(-c1ccccc1)n2CCN1CCOCC1 | inactive | inactive | – | –
COc1ccc(OC)c(-c2nnc3n2N=C(c2ccc(OC)c(OC4CCCC4)c2)CS3)c1 | inactive | inactive | – | –
COc1cccc(-c2nnc3n2N=C(c2ccc(OC)cc2OC)CS3)c1 | inactive | inactive | – | –
Cn1nnnc1Sc1ncnc2scc(-c3ccc(F)cc3)c12 | inactive | inactive | – | –
Cc1nc(NC2CCCCC2)c2nc(-c3ccccc3)n(CCN3CCCCC3)c2n1 | inactive | inactive | – | –
Cc1cc(C)nc(NC(=S)N2CCN(c3cnccn3)CC2)c1 | inactive | inactive | – | –
CCc1ccc(NC(=O)C(=O)NNC(=O)Cc2ccc(Cl)c(Cl)c2)cc1 | inactive | inactive | – | –
COc1ccc([S+](=O)([O-])N2CCCN([S+](=O)([O-])c3ccc(OC)c(N)c3)CC2)cc1N | inactive | inactive | – | –
Cn1nnnc1Sc1ncnc2scc(-c3cccc4c3sc3ccccc34)c12 | inactive | inactive | – | –
O=[S+]([O-])(NC[C@H]1CCC[C@H](CN[S+](=O)([O-])c2c(F)cccc2F)C1)c1ccc2c(c1)OCCO2 | inactive | inactive | – | –
Cc1ccc(S(=O)(=O)Nc2ccccc2C(=O)Nc2nc(-c3ccccc3)c(C)s2)cc1 | inactive | inactive | – | –

Compound | Potency [1] | Potency [2] | activity change, negative = inhibition [1] | activity change, negative = inhibition [2]
O=C(NC1CCCc2c1cnn2-c1ccc(F)cc1F)C1CC1 (centres undefined) | inactive | inactive | – | –
Cc1cc(C)nc(NC(=S)N2CCN(c3nsc4ccccc34)CC2)c1 | inactive | inactive | – | –
CC(=O)Nc1sc2c(c1-c1nc(-c3ccccc3)cs1)CCN(C(C)C)C2 | inactive | inactive | – | –
CCCn1c(C)nc2c(N3CCC(N4CCN(C)CC4)CC3)nc(C)nc21 | inactive | inactive | – | –
Fc1ccc(-c2nc(CCCCSc3nnc(-c4cccc5ccccc45)o3)no2)cc1 | inactive | inactive | – | –
O=C(Nc1ccc(C(=O)Nc2nccs2)cc1)c1ccc2ccccc2c1 | inactive | inactive | – | –
Cc1ccnc(NC(=S)N2CCN(c3cc(C(F)(F)F)cc(C(F)(F)F)c3)CC2)c1 | inactive | inactive | – | –
O=C(Nc1ccc(Cl)c(Cl)c1)Nc1ccnc(-c2ccncc2)n1 | inactive | inactive | – | –
Brc1cnc2nc(SCc3ccccn3)[nH]c2c1 | inactive | inactive | – | –
O=C(OCC#CCSc1nnc(-c2cccc3ccccc23)o1)c1sc2ccccc2c1Cl | inactive | inactive | – | –
COc1ccc(C2Nc3ccccc3C(=O)N2Cc2ccncc2)cc1COc1c(C)cc(NC(C)=O)cc1C (centres undefined) | inactive | inactive | – | –
O=S(=O)(c1ccc2nc(Cl)c(Cl)nc2c1)N1CCN(S(=O)(=O)c2c(F)cccc2F)CC1 | inactive | inactive | – | –
CCCc1ccc(-c2csc(NC(=O)c3ccncc3NS(=O)(=O)c3ccc(C)cc3)n2)cc1 | inactive | inactive | – | –
Cc1c(P(=S)(c2ccccc2)c2ccccc2)c2ccccc2n1C(=O)Cc1ccccc1 | inactive | inactive | – | –
Cc1ccc(NS(=O)(=O)c2ccc3c(c2)CCC(=O)N3)cc1 | inactive | inactive | – | –
C=CCNc1oc(-c2ccc(-c3ccccc3)cc2)nc1C#N | inactive | inactive | – | –
CC(C)CC(=O)c1c(O)cc2c(c1O)C(CC(C)C)C1=C(O2)C(C)(C)C(=O)C(C)(C)C1=O (centres undefined) | inactive | inactive | – | –
Cc1cc(C)nc(NC(=S)N2CCN(c3ncnc4ccccc34)CC2)c1 | inactive | inactive | – | –
O=C(Nc1ccc(F)c(C(F)(F)F)c1)Nc1ccc(-c2ccncc2)s1 | inactive | inactive | – | –
